Experimental data taken from PubChem BioAssay AID1619 (SRMLSC, 2009).
The whole screen tested about 220,000 compounds, of which about 830 (0.38%) were called active.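 The calls were made as follows: active = compound inhibiting the enzyme by more than half at any dose during confirmatory dose-response retesting; inconclusive = strong single-dose inhibitors picked by rank but not retested; inactive = the rest.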 A selection follows. Potency and affinity values are given separately.

What follows are compounds tested against Leucine aminopeptidase (Plasmodium falciparum (isolate 3D7)) (UniProt Q8IL11) (assay: P. falciparum M17LAP inhibitors, primary screen, biochemical, fluorogenic H-Leu-NHMec substrate, 1536-well (AID 1619;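 also: plate controls were full reaction with DMSO carrier for no effect and no enzyme background for full effect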)). Settings: recombinant M17LAP, H-Leu-NHMec fluorogenic kinetic assay; at 30 µM; active compounds read high.
Leucine aminopeptidase (Plasmodium falciparum (isolate 3D7)), sequence (Q8IL11 whole entry, looked up): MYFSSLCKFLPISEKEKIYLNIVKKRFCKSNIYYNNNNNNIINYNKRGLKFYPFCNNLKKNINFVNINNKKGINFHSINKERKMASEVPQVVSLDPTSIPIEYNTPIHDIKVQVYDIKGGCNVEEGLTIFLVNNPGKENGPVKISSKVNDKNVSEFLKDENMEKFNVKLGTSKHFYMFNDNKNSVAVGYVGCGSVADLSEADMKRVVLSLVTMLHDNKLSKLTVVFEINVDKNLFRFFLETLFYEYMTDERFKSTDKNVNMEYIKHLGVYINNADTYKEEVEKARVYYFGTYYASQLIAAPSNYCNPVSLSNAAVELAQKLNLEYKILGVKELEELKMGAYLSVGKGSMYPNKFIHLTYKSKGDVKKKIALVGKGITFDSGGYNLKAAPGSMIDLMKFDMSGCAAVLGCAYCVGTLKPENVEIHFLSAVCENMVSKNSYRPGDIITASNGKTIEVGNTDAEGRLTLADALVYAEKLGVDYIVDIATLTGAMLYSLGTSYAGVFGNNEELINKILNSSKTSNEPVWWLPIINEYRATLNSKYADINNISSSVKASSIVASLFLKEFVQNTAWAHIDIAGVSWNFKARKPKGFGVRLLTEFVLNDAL

inhibition, inactive:
Cc1cc(C)c(OC2(c3ccccc3)OC(=O)c3ccccc32)c(C)c1 (centres undefined) -10.6%
Cc1ccccc1/C=N/N=C1/NC(=O)CCS1 23.8%
CN1CCC(=NNC(=O)C(=O)Nc2ccc(F)cc2)CC1 13.2%
COc1cccc(CNC(=O)CCNS(=O)(=O)c2cccc3nsnc23)c1 -1.94%
Cn1cccc1Cc1nnc(SCC(=O)N2CCc3ccccc32)n1CCc1ccccc1 36.6%
O=C(N/N=C/c1ccccc1C(=O)O)c1cc(-c2ccc3c4c(cccc24)CC3)n[nH]1 91.8%
O=C(N/N=C/c1cccc([N+](=O)[O-])c1)c1cc(-c2ccc3c4c(cccc24)CC3)n[nH]1 -2.54%
CC(C)=CC(=O)Nc1ccc(OCc2ccccc2)cc1 2.98%
O=C(NCC1CCCO1)/C(=C\c1cccc([N+](=O)[O-])c1)NC(=O)c1ccccc1 (centres undefined) -4.67%
O=C(O)Cn1c(=O)cnc2ccccc21 -13.7%
CC(C)C1N=C2c3ccccc3N=C(SCC#N)N2C1=O (centres undefined) -5.52%
CC(C)C1N=C2c3ccccc3N=C(SCC(=O)NCCc3ccc(S(N)(=O)=O)cc3)N2C1=O (centres undefined) -29.1%
CNC(=O)c1c2c(nc3ccc(Br)cc13)CCCC2 -4.18%
Cc1ccc(-n2c(SCC(=O)Nc3ccc4c5c(cccc35)CC4)nc(O)cc2=O)cc1 26.7%
Cc1ccc(-n2c(SCC(=O)Nc3ccc4c5c(cccc35)CC4)nc(O)c(C)c2=O)cc1 39%
COc1ccc(-n2c(SCC(=O)Nc3cccc4ccccc34)nc(O)cc2=O)cc1 -2.11%
Cc1nnc(SCC(=O)Nc2ccc3c4c(cccc24)CC3)n1C 0.6%
Cc1cccc(OCC(=O)Nc2ccc3c4c(cccc24)CC3)c1C 6.88%
O=C(CSc1nc2ccccc2c(=O)n1-c1ccc(F)cc1)Nc1ccc2c(c1)CCC2 13.5%
Cc1ccccc1Cn1nc(C)c(NC(=O)C2c3ccccc3Oc3ccccc32)c1C -14%
CCN(CC)C(=O)c1ccc(-c2nnc(OC)c3ccccc23)cc1 -4.54%
COC(=O)c1c(-c2cccs2)csc1NC(=O)c1cccnc1 15.9%
CCCn1c(SCC(=O)N2c3ccccc3Sc3ccccc32)nc2ccccc21 -2.24%
CC1CCCCN1Cc1c(C#N)c2ccccc2n1C (centres undefined) -2.84%
Cc1c(Cl)c(C(F)F)nn1CC(=O)NC1C(=O)N2C(C(=O)O)=C(CSc3nnnn3C)CSC12 (centres undefined) 11.3%
Cc1nnc(SCC2=C(C(=O)O)N3C(=O)C(NC(=O)Cn4nc(C(F)F)cc4C)C3SC2)s1 (centres undefined) 47.7%
O=C(Nc1ccc(Oc2cccc3ccccc23)cc1)c1ccco1 -4.51%
CCN1C(=O)CC(N2CCN(c3ccc(C(=O)c4ccncc4)cc3)CC2)C1=O (centres undefined) 31.2%
CC(=O)NC(C(=O)OCC(=O)N(c1ccccc1)c1ccccc1)C(C)C (centres undefined) 0.51%
Cc1cc(N2CCCC2)ccc1/C=C1/C(=O)N(C)C(=S)N1C 1.26%
Cc1cc(N2CCCC2)ccc1/C=C1\NC(=S)N(C)C1=O -1.37%
COc1cc2c(cc1OC)C(C(=O)N1CCCCC1)C(c1ccccc1F)N(C)C2=O (centres undefined) 2.89%
S=c1cnc2ccccc2[nH]1 6.02%
N#CCCn1cc(C(=O)N2CCCCC2)c(-c2cccc([N+](=O)[O-])c2)n1 4.89%
CC1(C)CC(=O)C(C(C2=C(O)CC(C)(C)CC2=O)c2ccc(Cl)c([N+](=O)[O-])c2)C(=O)C1 (centres undefined) 7.5%
CN(C)/C=N/c1sc2c(c1C#N)CCCCC2 5.07%
CN(C)/C=N/c1sc2c(c1C#N)CCCC2 0.79%
COc1cc(CNC2CCCC2)cc(Cl)c1OCc1ccccc1F -3.97%
CC(NC(=O)c1ccc(Br)cc1)c1ccccc1 (centres undefined) 12.4%
CCn1c(-c2cccc(Cl)c2)n[nH]c1=S 6.53%
Cc1nc(-c2cccc(Cl)c2)n[nH]1 -5.31%
COC(=O)CN1C(=O)C(O)(CC(=O)c2ccc(Cl)cc2)c2ccccc21 (centres undefined) 12.1%
C/C(=N/NC(=O)CSCc1ccc(Cl)cc1)c1cccc(NC(=O)c2ccccc2)c1 -0.71%
CN(C)C(=S)Nc1cccc(-c2n[nH]c(=S)o2)c1 4%
O=C(CN1C(=O)c2cccc3cccc1c23)Nc1ccc2c(c1)OCO2 31.3%
CC1CC(=O)N(CC(=O)NCc2ccc3c(c2)OCO3)c2ccccc2S1 (centres undefined) 24%
O=C(CN1C(=O)CSc2ccccc21)Nc1ccc2c(c1)OCCO2 12.7%
O=C(CN1C(=O)CCSc2ccccc21)Nc1ccc2c(c1)OCO2 48.6%
O=C(CCN1C(=O)c2ccccc2C1=O)Nc1ccc2c(c1)OCCO2 10.7%
CC1CC(=O)N(CC(=O)Nc2ccc3c(c2)OCCO3)c2ccccc2S1 (centres undefined) 51.7%
O=C(CCCNS(=O)(=O)c1cccs1)N1CCc2ccccc2C1 -15.3%
COc1ccccc1C(=O)N(NC(=O)Oc1ccccc1)C(C)(C)C -4.52%
COc1cc(/C=N/NC(=O)c2nonc2N)cc(OC)c1OC 12.6%
S=C(Nc1ccccc1)N(CCN1CCOCC1)Cc1cccc(Cl)c1 3.82%
CCOC(=O)c1[nH]c2ccc(Br)cc2c1NC(=O)CCN1CCCC(C)C1 (centres undefined) 19.3%
CCC(C)(C)NC(=O)CN(C(=O)c1snc(C(N)=O)c1N)c1ccc(OC)c(OC)c1 -0.26%
Cn1cnnc1SCC(=O)Nc1ccc(Br)cc1F 4.31%
COC(=O)c1ccc(Cl)c(NC(=O)CN2CCN(C)CC2)c1 -7.62%
CCCn1c(SCC(=O)Nc2ccccc2CC)nnc1C(C)C -2.04%
COC(=O)c1ccc(Cl)c(NC(C)=O)c1 4.44%
CCc1ccccc1NC(=O)CSc1n[nH]c(C)c1[N+](=O)[O-] -11.3%
O=C(CSCC(=O)Nc1cccc2ccccc12)Nc1cccc2ccccc12 -9.94%
O=C(CSc1ccccn1)Nc1cccc2ccccc12 6.7%
CC(C)n1cnnc1SCC(=O)Nc1ccc(Br)cc1F -3.86%
